Source: PubChem (National Center for Advancing Translational Sciences (NCATS))
LMNA splice mod – qHTS Assay for Modulators of Lamin A Splicing. HeLa LMNA splicing GFP/RFP minigene ratio, 48 h. 0.01% of 200,000 active. Potency, µM (highest dose often 46.1 µM), for the others: at the top dose ratio change, negative = inhibition, hits mostly inhibitors; active = well fitted inhibition curve with a large enough effect in the signal ratio, with a control signal flat, not every such curve was filed as active; inconclusive = small, poorly fitted or top-dose-only effect, or effect the other way, or a change in a side signal; the % refers to the signal ratio; note: potency is the fitted concentration of half-maximal effect
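Read-out is the ratio of GFP to DsRed2 object intensity, acquired by 488 nm laser-scanning cytometry on HeLa lamin A-EGFP minigene reporter cells. Compound incubation 48 hrs at 37 °C in Opti-MEM with 2% FBS; DMSO 0.5% final.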
ALDH1A1 inh – qHTS Assay for Inhibitors of Aldehyde Dehydrogenase 1 (ALDH1A1). 7.3% of 220,000 active. Potency, µM (series often up to 75.3 µM), without a hit: at the top dose activity, negative = inhibition, actives largely listed as inhibitors. Purified ALDH1A1, NADH fluorescence, propionaldehyde substrate. Aldehyde dehydrogenase 1A1 (Homo sapiens), P00352;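 note: potency is the fitted concentration of half-maximal effect; plate controls were no enzyme wells and a reference inhibitor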
PNC inhibitor – High Content Assay for Compounds that inhibit the Assembly of the Perinucleolar Compartment. activity change (PNC), negative = inhibition, % at 10 µM. AID 2417, 2010. 3.1% of 140,000 active. PC3M PTB-GFP, PNC prevalence imaging, 16 h; hits give low values;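 active = readout at or below -70, meaning at least 70% loss of cells showing the perinucleolar compartment, a nuclear body marking cancer cells; inconclusive = readout between -30 and a set limit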;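 note: plate controls were DMSO wells for no effect and camptothecin positive control wells for full effect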
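Read-out is percentage of cells bearing a perinucleolar compartment, from automated 20x imaging of fixed, Hoechst-stained PC3M PTB-GFP cells. Cells were seeded 4 h, then exposed 16 h to compound (23 nl of library stock) in duplicate plates.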
HPGD inh – qHTS Assay for Inhibitors of HPGD (15-Hydroxyprostaglandin Dehydrogenase); 15-hydroxyprostaglandin dehydrogenase [NAD(+)] (Homo sapiens), P15428; purified HPGD, NADH fluorescence kinetic, PGE2 substrate; Potency, µM, for the others: top-dose activity change, negative = inhibition, actives largely listed as inhibitors; 4.3% of 150,000 active; AID 894, 2007; note: potency is the fitted concentration of half-maximal effect
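20 nM HPGD preincubated 15 min at room temperature with compound in 50 mM Tris-HCl pH 8, 0.01% Tween 20. Started with 1 mM NAD+ and 30 uM prostaglandin E2; NADH fluorescence (360/450 nm) read 5 times over 30-s intervals, last minus first.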
ALOX12 inhib – qHTS Assay for Inhibitors of 12-hLO (12-human lipoxygenase); purified 12-hLO, xylenol orange hydroperoxide absorbance; Potency, µM (top dose mostly 57.1 µM), for inactives: top-dose activity change, negative = inhibition, most hits filed as inhibitors; 0.12% of 150,000 active; AID 1452, 2008; Polyunsaturated fatty acid lipoxygenase ALOX12 (Homo sapiens), P18054; active = well fitted inhibition curve with a large enough effect; inconclusive = small, poorly fitted or top-dose-only effect; note: potency is the fitted concentration of half-maximal effect; nearly all actives have a fitted effect of over 55% in size
Target sequence (P18054 whole entry, looked up): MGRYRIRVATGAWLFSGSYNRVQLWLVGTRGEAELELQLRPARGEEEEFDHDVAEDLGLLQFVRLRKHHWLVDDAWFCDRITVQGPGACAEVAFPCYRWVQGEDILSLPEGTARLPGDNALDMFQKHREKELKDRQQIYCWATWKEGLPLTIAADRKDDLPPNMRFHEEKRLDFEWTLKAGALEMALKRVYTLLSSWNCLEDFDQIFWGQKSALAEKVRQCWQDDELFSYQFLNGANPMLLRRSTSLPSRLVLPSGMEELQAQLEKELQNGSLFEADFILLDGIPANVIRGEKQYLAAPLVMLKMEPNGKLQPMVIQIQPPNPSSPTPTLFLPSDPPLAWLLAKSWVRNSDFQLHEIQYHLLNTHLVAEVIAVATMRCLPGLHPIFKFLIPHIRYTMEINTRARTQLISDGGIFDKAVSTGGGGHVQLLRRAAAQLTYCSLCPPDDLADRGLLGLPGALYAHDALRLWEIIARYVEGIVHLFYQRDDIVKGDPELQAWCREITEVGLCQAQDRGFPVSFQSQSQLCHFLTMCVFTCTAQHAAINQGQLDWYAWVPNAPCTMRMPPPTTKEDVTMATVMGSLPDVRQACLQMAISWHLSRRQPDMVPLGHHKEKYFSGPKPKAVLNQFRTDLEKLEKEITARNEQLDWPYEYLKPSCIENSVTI
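150 nM 12hLO, 25 mM Hepes pH 7.0 + 0.01% Triton X-100; cpd preinc 15 min RT; 40 uM arachidonic acid, 30 min RT; Fe-XO 30 min; A573/A405 ratio as read-out.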
Starred values were filed as active, the others as inactive; u = inconclusive; x = no result shown; [ ] = another dose, or the depositor's remark. The list is not random: actives were taken first. Their share in the collection is about 10%. Unless noted, calls come from the whole dose curve; as a rule, active = well fitted inhibition curve with a large enough effect (not every such curve was filed as active); inconclusive = small, poorly fitted or top-dose-only effect, or another doubt; inactive = no such curve, though single readings can be large or run the other way. Unless noted, % is set by controls: 0 for no effect and ±100 for the full control effect.

SMILES | LMNA splice mod | ALDH1A1 inh | PNC inhibitor | HPGD inh | ALOX12 inhib
CCCCSc1nnc(CSc2nc3nc(C)cc(C)n3n2)o1 | u | -7% | -6 | 25µM* | 0%
COCCNC(=O)C(c1ccc(F)cc1)N(CCOC)C(=O)CCC(=O)Nc1nccs1 (centres undefined) | -4% | 7% | -108* | -1% | 4%
CC(=O)c1cccc(NC(=O)c2sc(-n3nc(C)c(Cc4ccc5c(c4)OCO5)c3C)nc2C)c1 | 3%[46 µM] | x | x | x | x
COc1cccc(-c2nc(N(C)Cc3ccco3)c3ccccc3n2)c1 | -12% | 0% | x | x | x
CCCCn1cc(S(=O)(=O)c2ccc(C)c(C)c2)c(=O)c2cc(F)c(N(CC)CC)cc21 | 0%[46 µM] | x | x | x | x
Cn1nc(C(=O)NCc2ccc(F)cc2)c2ccccc2c1=O | u | 1% | 6 | -9% | -10%
S=c1nc(-c2nc(=S)[nH]c3c2CCCCCCCCCC3)c2c([nH]1)CCCCCCCCCC2 | x | 0%[13.5 µM] | x | -8% | 1%[11.4 µM]
CCOC(=O)CC1C(=O)NCCN1C(=S)Nc1ccccc1 (centres undefined) | -7% | u | -91* | -17% | 0%
C=C(C(C)=O)C(O)c1ccco1 (centres undefined) | x | u | x | -7% | x
O=S(=O)(c1ccc2ccccc2c1)n1nc(-c2ccco2)nc1NCc1cccc(Cl)c1 | -2%[46 µM] | x | x | x | x
COc1ccc(C(=O)Oc2cccnc2)cc1OC | 12% | 10µM* | 28 | -10% | 1%
O=C(NCc1ccc(F)cc1)c1cnn2ccccc12 | 3% | u | -84* | 3% | -2%
CCN1CCN(c2cc3c(cc2F)c(=O)c(C(=O)O)cn3C2CC2)CC1 | u | u | -115* | u | -2%
CNC(=O)C(Sc1nc(C)nc2c1oc1ccccc12)C(C)=O (centres undefined) | -12% | 13µM* | -2 | -24% | -14%
CCOc1cc(C2CC(=O)N3CN(C4CCCCC4)CSC3=C2C#N)ccc1O (centres undefined) | -5% | 6.3µM* | u | 25µM* | u
CCOc1ccccc1NC(=O)c1ccc(S(=O)(=O)N(C)C)cc1 | 3% | 14µM* | -21 | -18% | -5%
Cc1cccc(-n2c(Cn3nc(C)c([N+](=O)[O-])c3C)n[nH]c2=S)c1 | 19% | 25µM* | 19 | -25% | 3%
Cc1ccccc1NC(=O)COc1ccc2oc(=O)cc(C)c2c1 | 10%[46 µM] | u | x | x | x
O=C(CS(=O)(=O)c1ccccc1)c1ccc2c(c1)OCCO2 | -12% | u | u | u | 7%
CCOC(=O)C1CCCN(c2c(N3CCc4ccccc4C3)c(=O)c2=O)C1 (centres undefined) | 2% | u | -24 | 28µM* | -3%
O[C@]1(c2ccccc2)c2ccccc2NC2=NCCN21 | x | 15%[13.5 µM] | x | 2% | -3%[11.4 µM]
CCCn1c(-c2ccc(F)cc2)nc2c(NC3CC4CCC(C3)N4C)nc(C)nc21 (centres undefined) | x | u | x | u | -1%
CC(C)Oc1ccc(C2c3c(oc4ccccc4c3=O)C(=O)N2CCCN2CCOCC2)cc1 (centres undefined) | -4% | 8.9µM* | 33 | -14% | -9%
Cc1cccc(-n2ncc(C(=O)NCc3ccco3)c2C2CCN(C(=O)OC(C)(C)C)CC2)c1 | -2%[46 µM] | x | x | x | x
COc1ccc(N2CCN(C(=O)c3cnc(N4CCOCC4)c4ccccc34)CC2)cc1 | -2%[46 µM] | x | x | x | x
SMILES | LMNA splice mod | ALDH1A1 inh | PNC inhibitor | HPGD inh | ALOX12 inhib
Clc1ccc(Cn2nnc(-c3ccccc3)n2)cc1 | 1% | 5% | -100* | -14% | -3%
CCCN1CCN(C(=S)Nc2ccc([N+](=O)[O-])cc2)CC1 | u | 32µM* | -6 | x | -4%
CC(C)CCN=Cc1c(O)n(-c2ccccc2)c(=O)c2ccccc12 | -6% | -11% | u | -13% | 2%
CN=CC1=C(O)c2ccccc2C1=O | -3% | -1% | 67 | -7% | 0%
CN(C(=O)c1cc2sccc2n1C)C1CCCCC1 | 0% | u | 21 | 18µM* | 0%
CCOC(=O)c1cc(-c2ccc(C)cc2)n(CCCC(=O)Nc2cc(C)ccc2C)c1 | 17%[46 µM] | x | x | x | x
COC(=O)CN1C(=O)C2(C(C#N)=C(N)Oc3c2c(C)nn3-c2ccccc2)c2ccccc21 (centres undefined) | -9% | 0.14µM* | 289 | -13% | -3%
Cc1c(C(=O)Nc2ccc(F)cc2)oc2ccc(S(=O)(=O)N3CCCCCC3)cc12 | 8%[46 µM] | x | x | x | x
CCCn1c(NCc2cccc(OC)c2O)nc2ccccc21 | -13% | 6.3µM* | u | 4% | -12%
Cc1ccc(NC(=O)c2ccc(=O)n(Cc3ccccc3C)c2)c(C)c1 | 15%[46 µM] | x | x | x | x
COC(=O)c1cc(C(=O)OCC(=O)NCc2ccc3c(c2)OCO3)cc([N+](=O)[O-])c1 | 5% | -5% | 55 | 5% | -2%
Cc1ccc(C(=O)C[n+]2cc(Br)cc(Br)c2)cc1[N+](=O)[O-] | -2% | 16µM* | 16 | -6% | 2%
O=C(c1ccc(-n2c(SCc3cc(F)ccc3F)nc3ccccc3c2=O)cc1)N1CCOCC1 | 5% | 35µM* | 22 | -12% | 0%
CC(C)CCOc1ccc(C(=O)O)cc1 | 17% | 7% | u | -6% | 5%
Cc1nn(C)c2c1c(C(F)(F)F)cc(=O)n2C(C)C(=O)NCc1ccccc1 (centres undefined) | 3%[46 µM] | x | x | x | x
COc1ccccc1C1=NNC(=Nc2cccc(S(=O)(=O)N(C)C)c2)SC1 | x | 35µM* | x | x | x
CCN1CCN(CCOc2cccc(Cl)c2Cl)CC1 | x | 8.9µM* | x | x | x
COCCOC(=O)c1c(NC(=O)CN2CCc3ccccc32)sc(C(N)=O)c1C | x | 14µM* | x | x | x
CN(C)/C=C/C(=O)c1nnn(C2CCCCC2)c1NC1CCCCC1 | u | 14µM* | 21 | -21% | u
O=C(c1cccc(Cl)c1)N1CCC(=O)N([C@H](COCc2cccc(Cl)c2)Cc2ccccc2)CC1 | x | -7%[50.4 µM] | x | -3% | -3%[0.00818 µM]
CC1=C(CC(=O)c2ccc(Cl)cc2)C(=O)c2ccccc2C1=O | u | 2.5µM* | -19 | -26% | -20%
Cc1ccc(-n2c(SCC(=O)N3CCCc4ccccc43)nnc2-c2cccnc2)c(C)c1 | -1% | u | 8 | -20% | -1%
Cc1cc(-c2ccccc2)c(C#N)c(=S)[nH]1 | -13% | 7.9µM* | 1 | 14µM* | -11%
CC(=O)N1CCCc2cc(S(=O)(=O)N(CCN(C)C)Cc3ccccc3)ccc21 | -7%[46 µM] | x | x | x | x
CCCCN=CC1=C(O)C(C(=O)OC)C(C)(C)CC1=O (centres undefined) | -6% | -6% | -86* | -2% | 4%
